System: Vero E6 infected with SARS-CoV-2
Experiment: morphology score (similarity to uninfected cells); higher = more like uninfected cells
Details: 24 h

First: Cc1cc(C(C#N)c2ccc(Cl)cc2)c(Cl)cc1NC(=O)c1cc(I)cc(I)c1O (centres undefined) [closantel] (10 µM)
Second: N#Cc1ccc(COC[C@H]2O[C@@H](n3c(NCc4ccc(Cl)c(Cl)c4)nc4c(N)ncnc43)[C@H](O)[C@@H]2O)cc1 (10 µM)
The morphology score of the first is higher: 0.257 for the first, 0.0983 for the second.

First: C=CC1=C(C(=O)O)N2C(=O)[C@@H](NC(=O)/C(=N\O)c3csc(N)n3)[C@H]2SC1 [cefdinir] (10 µM)
Second: CC(=O)/N=c1/sc(S(N)(=O)=O)nn1C [methazolamide] (10 µM)
The morphology score of the first is lower: -0.118 for the first, -0.0286 for the second.

Going from `CN(C)CCCn1cc(C2=C(c3c[nH]c4ccccc34)C(=O)NC2=O)c2ccccc21` (0.833333 µM) to `COc1ccc(C2CNC(=O)NC2)cc1O[C@H]1C[C@@H]2CC[C@H]1C2` [atizoram] (10 µM), the morphology score rises from -0.0102 to 0.369.

Going from `C#Cc1cnc2nc(O)n(C(CC)CC)c2n1` [tirasemtiv] (10 µM) to `O=C(N[C@H]1CN2CCC1CC2)c1cc2cccc(Cl)c2s1` (10 µM), the morphology score rises from -0.109 to 0.352.

`O=C1CCCCCCCCCCCCCCO1` [oxacyclohexadecan-2-one] (10 µM) showed a morphology score of -0.0503.
